High-throughput results (PubChem BioAssay)
The list is not random: actives were taken first. Their share in the collection is about 32%.
PostGolgi yeast: growth inhibition of a yeast mutant, post-Golgi transport screen; AID 739; hit rate 0.9% among 98,000; inhibition, % at 10 µM; post-Golgi transport phenotypic cell assay;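 further: yeast cells grown in 1536-well plates; yeast grown about 18 h at 30C before absorbance read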
CYP2C19 act: increases human CYP2C19 enzyme activity | P33261 | AID 1025 | recombinant CYP2C19, luciferin-H EGE luminescence; stronger effect = higher value; 0 = fully inhibited enzyme, 1 = untreated enzyme | 96,000 tested, under 10 active | activation factor at 5 µM;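 active means activation factor of at least 2 at 5 µM in the primary screen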;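 further: 0 = wells with 2.5 mM tranylcypromine and 1 = vehicle-only wells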
CYP2C9 act: activators of human CYP2C9. P11712. recombinant CYP2C9, luciferin-H conversion, luminescence; stronger effect = higher value; factor 1 = untreated enzyme, 0 = blocked. activation factor at 5 µM. hit rate 1.4% among 96,000. AID 1024;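 active means activation factor of 2 or more for CYP2C9 at a 5 µM dose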;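 further: 0 = sulfaphenazole-blocked wells and 1 = vehicle-only wells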
Target sequence (P11712 whole entry, looked up): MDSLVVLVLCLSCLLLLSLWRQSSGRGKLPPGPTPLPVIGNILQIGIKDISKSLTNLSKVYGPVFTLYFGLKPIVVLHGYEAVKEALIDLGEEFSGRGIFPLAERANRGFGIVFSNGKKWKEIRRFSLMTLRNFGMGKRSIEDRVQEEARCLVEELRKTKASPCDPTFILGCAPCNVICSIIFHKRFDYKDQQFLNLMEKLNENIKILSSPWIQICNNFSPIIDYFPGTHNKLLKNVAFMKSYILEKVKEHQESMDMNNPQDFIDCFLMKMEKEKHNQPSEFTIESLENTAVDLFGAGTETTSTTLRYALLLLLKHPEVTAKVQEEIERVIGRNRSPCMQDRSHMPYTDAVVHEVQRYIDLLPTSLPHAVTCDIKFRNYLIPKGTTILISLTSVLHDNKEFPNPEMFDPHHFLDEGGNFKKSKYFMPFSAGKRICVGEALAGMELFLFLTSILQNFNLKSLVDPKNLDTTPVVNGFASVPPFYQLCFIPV
PostGolgi ctrl: yeast control strain growth, post-Golgi counter-screen; efflux-deficient yeast background strain, growth absorbance A615, 16 h; inhibition, % at 10 µM; hit rate 5% among 98,000; AID 738
CYP2C9 inhib: blocks human cytochrome P450 2C9 | P11712 | CYP2C9 Supersomes, luciferin-H conversion, luminescence | inhibition, % at 5 µM | hit rate 20% among 96,000 | AID 777;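 active means blocking of liver enzyme CYP2C9 beyond about 50% at 5 µM, limit read from the data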
CYP2C19 inh: human CYP2C19 inhibition; CYP2C19 Supersomes, luciferin-H EGE luminescence, 30 min; P33261; hit rate 21% among 96,000; inhibition, % at 5 µM; AID 778;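 active means CYP2C19 inhibition above a set limit at 5 µM in the primary screen, cut at about 50% in these data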;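 further: plate controls were negative control wells for no effect and 2.5 mM tranylcypromine positive control for full effect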
* marks the source's active call; other numbers are inactive results; / = not tested or not shown. Unless noted, no stated cut-off is given here; in the data, active means inhibition above about 30%; inactive means the rest.

SMILES | PostGolgi yeast | CYP2C19 act | CYP2C9 act | PostGolgi ctrl | CYP2C9 inhib | CYP2C19 inh
COc1ccc(NS(=O)(=O)c2ccc3oc4ccccc4c3c2)cn1 | -3 | 0 | 0 | 47* | 99* | 96*
Cc1ccc(S(=O)(=O)N2Cc3ccccc3CC2C(=O)Nc2ccc3c(c2)OCO3)cc1 (configuration not stated) | 1 | 0 | 0 | 17 | 97* | 98*
Cc1ccc2cc3c(NC(=O)C(C)C)nn(C)c3nc2c1 | -6 | 0.6 | 0.3 | 11 | 70* | 37
CCOc1ccc(C(=O)N2CCCCCC2)cc1 | 0 | 0.7 | 0.9 | 1 | 11 | 32
NC(=O)c1ccccc1NS(=O)(=O)Cc1ccccc1 | -2 | 0.5 | 4* | -8 | -295 | 50
COc1ccc(CCNC(=O)CCSc2nc(-c3ccco3)cc(C(F)(F)F)n2)cc1 | 1 | 1 | 0.9 | -10 | 5 | 1
O=c1[nH]c(CSc2nc3ccccc3o2)nc2c1cnn2-c1ccccc1 | -10 | 0.2 | 0.3 | 12 | 68* | 78*
CC1=C(C(N)=O)C(c2cccc(O)c2)n2nc(CCCO)nc2N1 (configuration not stated) | 3 | 1.2 | 1.1 | 2 | -8 | -17
CCOC(=O)CSc1ncnc2c1sc1nc(N3CCOCC3)c3c(c12)CCCC3 | 8 | 0.8 | 0.5 | 0 | 54* | 18
Cc1nn(C(=O)c2ccc3c(c2)OCO3)c(N)c1-c1ccccc1 | 6 | 1.1 | 0.5 | 9 | 53* | -9
COc1ccc(C2=CC(c3ccc(Cl)cc3)n3cnnc3N2)cc1OC (configuration not stated) | 12 | 0.7 | 0.6 | 3 | 40 | 25
Cc1cccc(-n2cnc3c(c2=O)c2nc4ccccc4nc2n3Cc2ccco2)c1 | / | 0.5 | 0.6 | / | 42 | 50
CCOC(=O)c1ccccc1NS(=O)(=O)c1ccc(S(=O)(=O)N2CCCC2)cc1 | 1 | 0 | 0.1 | 16 | 91* | 97*
CC(=O)Nc1ccc(NS(=O)(=O)c2cccc3ccccc23)cc1 | 1 | 0.1 | 0.7 | -5 | 29 | 89*
Cc1cccc(NC(=O)CN(c2ccc(C(C)C)cc2)S(=O)(=O)c2c(C)nn(C)c2C)n1 | -1 | 0 | 0 | 5 | 97* | 96*
COc1ccc(-c2nnc(SCc3cccc(C)c3)n2N)cc1 | -6 | 0.5 | 1.1 | 5 | -14 | 52*
CC(CN1CCCC1)OC(=O)COc1ccccc1 (configuration not stated) | -1 | 1.2 | 1 | 7 | 3 | -16
COc1cc(CNCCc2ccccc2F)ccc1OCc1ccc(Cl)nc1 | -1 | 0.2 | 0.7 | 10 | 33 | 76*
O=C(COC(=O)C1CCCCC1C(=O)N1CCc2ccccc21)NCc1ccco1 (configuration not stated) | -6 | 0.1 | 0.3 | 4 | 71* | 87*
CCOC(=O)C1=C(c2ccccc2)N=C2SCC(=O)N2C1c1ccc(OCC)c(OCC)c1 (configuration not stated) | -4 | 1 | 0.8 | 2 | 18 | 0
COCCNC(=O)C(c1ccccc1C)N(CCOC)C(=O)Cn1nnc2ccccc21 (configuration not stated) | 12 | 0.9 | 0.9 | 8 | 10 | 9
CCOC(=O)Cn1c(=O)n(CC(=O)OCC)c2ccccc21 | 11 | 0.8 | 0.8 | -8 | 21 | 22
Cc1ccc(C)c(N2CCN(C(=O)c3cc4ccccn4n3)CC2)c1 | -2 | 0.8 | 0.7 | 17 | 29 | 25
Cc1onc(-c2ccccc2)c1-c1nc2ccccc2c(=O)o1 | 12 | 0.5 | 0.6 | 32* | 35 | 51*
CCOC(=O)c1c(-c2cccs2)csc1NC(=O)CN1CC(C)OC(C)C1 (configuration not stated) | -3 | 0.7 | 0.3 | 43* | 69* | 32
SMILES | PostGolgi yeast | CYP2C19 act | CYP2C9 act | PostGolgi ctrl | CYP2C9 inhib | CYP2C19 inh
Cc1ccc(C23OC(=O)C(C)(C)C2OC(=O)C3(C)C)cc1 (configuration not stated) | -2 | 0.7 | 0.8 | -7 | 20 | 32
CCOc1cc(C=O)ccc1OCCCN1C(=O)NC(C)(C)C1=O | 3 | 0.3 | 0.7 | 3 | 31 | 68*
CCOC(=O)N1CCC(Nc2c(NCCCN(C)Cc3ccccc3)c(=O)c2=O)CC1 | -2 | 1 | 1 | 11 | -2 | -2
O=S(c1ccc2ccccc2c1)c1cnns1 (configuration not stated) | 1 | 0.3 | 1 | 6 | -3 | 75*
CCOC(=O)C1CCCN(Cc2c(F)cccc2Cl)C1 (configuration not stated) | 2 | 0.4 | 0.9 | 2 | 7 | 62*
CC(=O)c1cccc(NC(=O)NCCS(C)=O)c1 (configuration not stated) | -5 | 1.1 | 1.1 | 14 | -11 | -14
Cc1ccc(C)c(C(=O)CSc2n[nH]c(C)n2)c1 | 6 | 0.4 | 0.9 | 13 | 14 | 57*
CN=Cc1c(NC)nc2c(C)cccn2c1=O | -5 | 1 | 1 | -13 | -3 | -5
Cc1nn(C)c(C)c1S(=O)(=O)N(CC(=O)Nc1ccccn1)c1ccc(C(C)C)cc1 | 1 | / | / | 8 | / | /
NC(=O)NC1CCCc2c1[nH]c1ccc(Cl)cc21 (configuration not stated) | -2 | 0.5 | 0.1 | 16 | 94* | 52*
N=c1n(CCO)c2ccccc2n1Cc1ccc(Cl)cc1 | -22 | 0.8 | 0.8 | 7 | 18 | 24
Cc1cc(C)cc(Oc2ccccc2C=O)c1 | 8 | 0.8 | 0.9 | 13 | 10 | 18
CC1(C)CC(=O)c2c(O)cc(OCc3ccc(Br)cc3)cc2O1 | -9 | 0.4 | 0.2 | 12 | 85* | 61*
O=C(CC1C(=O)NCCN1C(=O)Nc1ccccc1)Nc1ccc2c(c1)OCCO2 (configuration not stated) | 3 | 0.8 | 0.7 | 16 | 30 | 17
COc1ccc(C(=O)Nc2cc(C(F)(F)F)ccc2Cl)cc1OC | 3 | 1 | 2.5* | 9 | -147 | 3
O=C(Nc1ccc(Cl)cc1)C1C2CCC3C(CCC21)C3(Cl)Cl (configuration not stated) | 4 | 0.7 | 0.9 | -3 | 14 | 26
CCC(CC)c1nnc(NC(=O)c2cccc(S(=O)(=O)N3CCc4ccccc43)c2)s1 | 7 | 0.7 | 0.2 | 7 | 76* | 28
S=C(Nc1ccccn1)c1ccccn1 | 4 | 0.3 | 0.5 | 14 | 51* | 66*
COc1cc(OC)cc(C(=O)N2CCN(C(=O)c3cccc(F)c3)CC2)c1 | -1 | 0.6 | 1 | 21 | 2 | 36
O=C(CN1CCC(n2nnc3ccccc32)CC1)NCc1cccs1 | -6 | 1 | 0.9 | -2 | 6 | 4
CCN(CC)CCCN=Cc1c(O)n(Cc2ccccc2)c(=O)c2ccccc12 | 3 | 0.8 | 0.8 | 5 | 22 | 17
CCc1nc2c(c(SC)nn2-c2ccccc2)c(N)c1C(=O)OC | -2 | 1 | 0.9 | 6 | 15 | 2
